# Measured values taken from PubChem BioAssay (EPA / NIEHS).
# Records with an inconclusive call do not appear. Active and inactive are the calls of the source. How the source made its calls: active means hit-call score of the fitted dose curve at least 0.9, where 1 is the maximum; inconclusive means response in the unintended direction; inactive means score below 0.9.
# Experiments:
# [1] = biological target: human Adrenergic, Alpha 2c Receptor (Adra2C), ADRA2C (gene 152) (UniProt P18825); assay: NVS_GPCR_hAdra2C: NovaScreen (NVS) G Protein-Coupled Receptor Assay for human Adrenergic, Alpha 2c Receptor (Adra2C) (AID 2283259)
# Outline: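 Screened first in duplicate at 25 uM, with actives then run as concentration series. Membranes from Sf9 cells were exposed for 1 h, and displacement of radioligand was counted after filtration, using DMSO as baseline.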
# [2] = biological target: human Adenosine A2a Receptor (AdoRA2a), ADORA2A (gene 135) (UniProt P29274); assay: NVS_GPCR_hAdoRA2a: NovaScreen (NVS) G Protein-Coupled Receptor Assay for human Adenosine A2a Receptor (AdoRA2a) (AID 2283256)
# Outline: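 Compounds screened in duplicate at 25 uM, with actives followed up in concentration series, for displacement of a radioligand from HEK293-derived receptor protein. Bound counts read by filter scintillation at 1.5 hours, DMSO as baseline.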
# [3] = biological target: human Dopamine Receptor D2 (DRD2), DRD2 (gene 1813) (UniProt P14416); assay: NVS_GPCR_hDRD2s: NovaScreen (NVS) G Protein-Coupled Receptor Assay for human Dopamine Receptor D2 (DRD2) (AID 2283266)
# Procedure: NVS_GPCR_hDRD2s is a biochemical, single-readout assay that uses extracted gene-proteins from CHO in a cell-free assay. Measurements were taken 1.5 hours after chemical dosing in a 96-well plate.NVS_GPCR_hDRD2s is one of one assay component(s) measured or calculated from the NVS_GPCR_hDRD2s assay. It is designed to make measurements of radioligand binding, a form of binding reporter, as detected with scintillation counting signals by Filter-based radiodetection technology.Data from the assay component NVS_GPCR_hDRD2s was analyzed into 1 assay endpoint. This assay endpoint, NVS_GPCR_hDRD2s, was analyzed in the positive analysis fitting direction relative to DMSO as the negative control and baseline of activity. Using a type of binding reporter, loss-of-signal activity can be used to understand changes in the binding as they relate to the gene DRD2. Furthermore, this assay endpoint can be referred to as a primary readout, because the performed assay has only produced 1 assay endpoint. To generalize the intended target to other relatable targets, this assay endpoint is annotated to the gpcr intended target family, where the subfamily is rhodopsin-like receptor.
# Binding assays used specific radioligands (tritiated, iodinated) with non-radioactive competitive displacement ligands in agonist or antagonist protocols (as indicated) and various reference compounds and inhibitors to titrate specific binding to receptors and transporters. Most enzyme assays (CYPs, kinases, phosphatases, proteases, HDACs) used recombinant protein and specific substrates (fluorescence mostly, some colorimetric and radioactive) and inhibitors, followed by a biochemical separation of substrate and product. All assays for the biochemical HTS were initially run in duplicate at a single concentration (10 uM for CYP450 assays and 25 uM for all others). […] Each assay was run with positive and negative controls, and concurrent controls on every plate. The follow-up (secondary) screen tested active chemical-pairs in concentration series, as well as a few additional assays not tested in the primary screen, some selected negative inactives, and several cases re-run in the concentration series for confirmatory purposes.
# [4] = biological target: Type-1 angiotensin II receptor (Homo sapiens) (UniProt P30556); assay: NVS_GPCR_hAT1: NovaScreen (NVS) G Protein-Coupled Receptor Assay for human Angiotensin II receptor type 1 (AT1) (AID 2283263)
# Outline: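 Hits from a 25 uM duplicate screen (threshold e.g. 30% inhibition) were run in concentration-response with 50 uM top concentration. Displacement of specific radioligand from KAN-TS membrane preparations measured after 3 h by filter scintillation, DMSO as baseline.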
# [5] = biological target: human Adrenergic, Alpha 2A Receptor (Adra2A), ADRA2A (gene 150) (UniProt P08913); assay: NVS_GPCR_hAdra2A: NovaScreen (NVS) G Protein-Coupled Receptor Assay for human Adrenergic, Alpha 2A Receptor (Adra2A) (AID 2283257)
# Outline: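 Displacement of a specific radioligand from HT29 membrane protein was counted by filter scintillation after 1 h. Compounds were screened in duplicate at 25 uM, and actives were retested in concentration series. Fitting was positive-direction against DMSO.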
# [6] = biological target: human Serotonin, 5-Hydroxytryptamine Receptor 7 (5HT7), HTR7 (gene 3363) (UniProt P34969); assay: NVS_GPCR_h5HT7: NovaScreen (NVS) G Protein-Coupled Receptor Assay for human Serotonin, 5-Hydroxytryptamine Receptor 7 (5HT7) (AID 2283255);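 further: hits reduce specific radioligand binding relative to DMSO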
# Outline: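 Filter-bound radioactivity counted after 1 h, with loss of specific radioligand binding fitted against DMSO. Membrane protein came from CHO cells expressing human 5HT7. Chemicals were tested first at 25 uM in duplicate, then in concentration series if active.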
# [7] = biological target: human Adrenergic, Beta 3 Receptor (Adrb3), ADRB3 (gene 155) (UniProt P13945); assay: NVS_GPCR_hAdrb3: NovaScreen (NVS) G Protein-Coupled Receptor Assay for human Adrenergic, Beta 3 Receptor (Adrb3) (AID 2283262)
# Outline: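 A cell-free filter binding assay read by scintillation counting, with displacement of a specific radioligand measured after 1 hour. The receptor source was SK-N-MC extracts (cells pretreated with isoproterenol and 8-bromo-cAMP). Compounds were first tested at 25 uM in duplicate and then in concentration series.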
# [8] = biological target: human Dopamine Receptor D4.4 (DRD4.4), DRD4 (gene 1815) (UniProt P21917); assay: NVS_GPCR_hDRD4.4: NovaScreen (NVS) G Protein-Coupled Receptor Assay for human Dopamine Receptor D4.4 (DRD4.4) (AID 2283264)
# Outline: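 Filter-binding assay with a tritiated or iodinated ligand, cell-free receptor prepared from CHO, 1 hour. Loss of bound radioactivity versus DMSO; single 25 uM duplicate screen, then concentration-response for actives.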
# [9] = biological target: human Adrenergic, Beta 1 Receptor (Adrb1), ADRB1 (gene 153) (UniProt P08588); assay: NVS_GPCR_hAdrb1: NovaScreen (NVS) G Protein-Coupled Receptor Assay for human Adrenergic, Beta 1 Receptor (Adrb1) (AID 2283258)
# Outline: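 Membranes/protein extracted from human neuroepithelioma cells, radioligand competition binding read by filtration and scintillation 2 h post-dose. Single 25 uM duplicate screen, then concentration-response follow-up; DMSO as negative control.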
# [10] = biological target: Beta-2 adrenergic receptor (Homo sapiens) (UniProt P07550); assay: NVS_GPCR_hAdrb2: NovaScreen (NVS) G Protein-Coupled Receptor Assay for human Adrenergic, Beta 2 Receptor (Adrb2) (AID 2283261)
# Procedure: NVS_GPCR_hAdrb2 is a biochemical, single-readout assay that uses extracted gene-proteins from CHO in a cell-free assay. Measurements were taken 1 hour after chemical dosing in a 96-well plate.NVS_GPCR_hAdrb2 is one of one assay component(s) measured or calculated from the NVS_GPCR_hAdrb2 assay. It is designed to make measurements of radioligand binding, a form of binding reporter, as detected with scintillation counting signals by Filter-based radiodetection technology.Data from the assay component NVS_GPCR_hAdrb2 was analyzed into 1 assay endpoint. This assay endpoint, NVS_GPCR_hAdrb2, was analyzed in the positive analysis fitting direction relative to DMSO as the negative control and baseline of activity. […] Furthermore, this assay endpoint can be referred to as a primary readout, because the performed assay has only produced 1 assay endpoint. […]
# Binding assays used specific radioligands (tritiated, iodinated) with non-radioactive competitive displacement ligands in agonist or antagonist protocols (as indicated) and various reference compounds and inhibitors to titrate specific binding to receptors and transporters. Most enzyme assays (CYPs, kinases, phosphatases, proteases, HDACs) used recombinant protein and specific substrates (fluorescence mostly, some colorimetric and radioactive) and inhibitors, followed by a biochemical separation of substrate and product. […]
# human Serotonin, 5-Hydroxytryptamine Receptor 7 (5HT7), HTR7 (gene 3363), sequence (P34969 whole entry, looked up): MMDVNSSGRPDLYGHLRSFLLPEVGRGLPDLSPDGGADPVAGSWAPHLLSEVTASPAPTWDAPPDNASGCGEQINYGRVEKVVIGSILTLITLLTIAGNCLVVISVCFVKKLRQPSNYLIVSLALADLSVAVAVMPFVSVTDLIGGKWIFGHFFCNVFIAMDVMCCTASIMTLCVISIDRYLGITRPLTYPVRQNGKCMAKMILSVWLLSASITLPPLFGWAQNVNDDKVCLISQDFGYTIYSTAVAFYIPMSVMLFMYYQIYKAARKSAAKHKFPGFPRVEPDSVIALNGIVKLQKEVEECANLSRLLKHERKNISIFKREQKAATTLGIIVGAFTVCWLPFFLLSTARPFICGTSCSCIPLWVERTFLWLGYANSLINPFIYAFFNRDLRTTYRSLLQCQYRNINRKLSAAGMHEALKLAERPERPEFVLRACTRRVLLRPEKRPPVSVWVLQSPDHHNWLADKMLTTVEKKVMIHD
# Type-1 angiotensin II receptor (Homo sapiens), sequence (P30556 whole entry, looked up): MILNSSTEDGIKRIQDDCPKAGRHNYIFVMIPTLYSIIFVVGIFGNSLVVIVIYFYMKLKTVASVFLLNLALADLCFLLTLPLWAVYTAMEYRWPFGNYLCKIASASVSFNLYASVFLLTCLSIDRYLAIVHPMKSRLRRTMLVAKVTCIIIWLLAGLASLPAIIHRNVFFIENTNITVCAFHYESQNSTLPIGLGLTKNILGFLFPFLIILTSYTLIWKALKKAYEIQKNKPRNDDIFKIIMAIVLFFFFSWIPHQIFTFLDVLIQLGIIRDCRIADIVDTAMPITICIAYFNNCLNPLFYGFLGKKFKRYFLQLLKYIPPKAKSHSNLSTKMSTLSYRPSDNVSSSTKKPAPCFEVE
# human Dopamine Receptor D2 (DRD2), DRD2 (gene 1813), sequence (P14416 whole entry, looked up): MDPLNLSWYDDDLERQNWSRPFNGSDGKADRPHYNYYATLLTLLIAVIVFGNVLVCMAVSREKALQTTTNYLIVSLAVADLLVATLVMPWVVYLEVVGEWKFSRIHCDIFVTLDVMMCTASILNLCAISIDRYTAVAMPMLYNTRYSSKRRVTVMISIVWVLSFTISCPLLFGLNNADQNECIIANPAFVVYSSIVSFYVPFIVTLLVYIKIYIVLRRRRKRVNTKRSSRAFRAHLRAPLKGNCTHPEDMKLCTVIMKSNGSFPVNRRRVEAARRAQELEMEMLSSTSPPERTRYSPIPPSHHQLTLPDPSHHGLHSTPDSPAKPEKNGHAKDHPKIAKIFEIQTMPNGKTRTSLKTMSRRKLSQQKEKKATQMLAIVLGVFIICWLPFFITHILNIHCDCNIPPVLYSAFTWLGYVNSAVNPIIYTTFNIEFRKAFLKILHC
# human Adenosine A2a Receptor (AdoRA2a), ADORA2A (gene 135), sequence (P29274 whole entry, looked up): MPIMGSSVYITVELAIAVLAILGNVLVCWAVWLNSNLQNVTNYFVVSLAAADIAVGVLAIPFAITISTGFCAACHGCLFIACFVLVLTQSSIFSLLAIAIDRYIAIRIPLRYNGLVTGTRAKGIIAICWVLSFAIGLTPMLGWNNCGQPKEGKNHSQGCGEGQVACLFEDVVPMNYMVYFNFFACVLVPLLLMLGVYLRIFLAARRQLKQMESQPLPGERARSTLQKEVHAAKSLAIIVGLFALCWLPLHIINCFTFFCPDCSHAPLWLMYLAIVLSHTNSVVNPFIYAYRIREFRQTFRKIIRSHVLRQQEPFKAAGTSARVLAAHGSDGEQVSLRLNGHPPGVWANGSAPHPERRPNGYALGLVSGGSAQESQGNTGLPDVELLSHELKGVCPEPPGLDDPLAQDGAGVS
# human Adrenergic, Alpha 2c Receptor (Adra2C), ADRA2C (gene 152), sequence (P18825 whole entry, looked up): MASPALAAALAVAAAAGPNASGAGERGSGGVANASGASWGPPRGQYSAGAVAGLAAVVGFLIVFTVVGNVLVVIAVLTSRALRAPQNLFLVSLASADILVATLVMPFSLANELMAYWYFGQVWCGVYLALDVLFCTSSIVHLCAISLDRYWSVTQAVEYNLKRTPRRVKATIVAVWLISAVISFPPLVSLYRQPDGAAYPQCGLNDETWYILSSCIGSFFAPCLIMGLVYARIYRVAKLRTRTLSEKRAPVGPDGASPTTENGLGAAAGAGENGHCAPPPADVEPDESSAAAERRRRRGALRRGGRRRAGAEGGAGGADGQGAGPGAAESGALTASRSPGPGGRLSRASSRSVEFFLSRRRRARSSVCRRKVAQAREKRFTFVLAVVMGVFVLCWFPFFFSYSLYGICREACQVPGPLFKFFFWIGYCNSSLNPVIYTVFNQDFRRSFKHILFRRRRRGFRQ
# human Dopamine Receptor D4.4 (DRD4.4), DRD4 (gene 1815), sequence (P21917 whole entry, looked up): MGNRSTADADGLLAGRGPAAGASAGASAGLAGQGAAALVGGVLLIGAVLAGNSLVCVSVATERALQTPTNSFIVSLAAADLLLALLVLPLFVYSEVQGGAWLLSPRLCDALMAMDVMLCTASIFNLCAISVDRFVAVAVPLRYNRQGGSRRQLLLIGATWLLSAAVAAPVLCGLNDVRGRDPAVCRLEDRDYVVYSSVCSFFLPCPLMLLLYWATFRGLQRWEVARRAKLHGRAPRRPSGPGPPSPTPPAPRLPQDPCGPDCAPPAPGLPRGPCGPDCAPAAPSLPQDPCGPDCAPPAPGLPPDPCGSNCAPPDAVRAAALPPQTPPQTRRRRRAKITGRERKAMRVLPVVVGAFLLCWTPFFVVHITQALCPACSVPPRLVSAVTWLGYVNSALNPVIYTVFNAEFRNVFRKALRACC
# human Adrenergic, Alpha 2A Receptor (Adra2A), ADRA2A (gene 150), sequence (P08913 whole entry, looked up): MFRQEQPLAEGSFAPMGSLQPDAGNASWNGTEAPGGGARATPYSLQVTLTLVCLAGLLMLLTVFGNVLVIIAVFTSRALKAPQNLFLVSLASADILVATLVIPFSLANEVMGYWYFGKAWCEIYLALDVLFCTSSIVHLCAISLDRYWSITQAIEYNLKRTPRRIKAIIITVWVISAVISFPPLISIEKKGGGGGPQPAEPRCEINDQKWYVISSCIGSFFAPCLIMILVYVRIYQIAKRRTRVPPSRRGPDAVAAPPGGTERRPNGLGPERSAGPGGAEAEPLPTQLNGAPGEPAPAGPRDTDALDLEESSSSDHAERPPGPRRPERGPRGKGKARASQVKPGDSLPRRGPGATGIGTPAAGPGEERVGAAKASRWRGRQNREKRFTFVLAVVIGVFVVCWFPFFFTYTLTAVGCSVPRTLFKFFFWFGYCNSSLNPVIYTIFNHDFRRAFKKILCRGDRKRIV
# human Adrenergic, Beta 3 Receptor (Adrb3), ADRB3 (gene 155), sequence (P13945 whole entry, looked up): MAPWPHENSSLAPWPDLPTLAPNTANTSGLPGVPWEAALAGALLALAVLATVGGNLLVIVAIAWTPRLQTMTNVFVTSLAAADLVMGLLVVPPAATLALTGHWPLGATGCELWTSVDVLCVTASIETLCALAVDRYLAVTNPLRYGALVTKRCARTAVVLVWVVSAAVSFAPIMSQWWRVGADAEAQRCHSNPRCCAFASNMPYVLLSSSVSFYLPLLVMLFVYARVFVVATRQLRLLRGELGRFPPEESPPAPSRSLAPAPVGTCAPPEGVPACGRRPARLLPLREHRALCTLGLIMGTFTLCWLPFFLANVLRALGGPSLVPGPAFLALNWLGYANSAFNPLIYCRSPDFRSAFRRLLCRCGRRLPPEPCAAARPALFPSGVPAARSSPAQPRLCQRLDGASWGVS
# Beta-2 adrenergic receptor (Homo sapiens), sequence (P07550 whole entry, looked up): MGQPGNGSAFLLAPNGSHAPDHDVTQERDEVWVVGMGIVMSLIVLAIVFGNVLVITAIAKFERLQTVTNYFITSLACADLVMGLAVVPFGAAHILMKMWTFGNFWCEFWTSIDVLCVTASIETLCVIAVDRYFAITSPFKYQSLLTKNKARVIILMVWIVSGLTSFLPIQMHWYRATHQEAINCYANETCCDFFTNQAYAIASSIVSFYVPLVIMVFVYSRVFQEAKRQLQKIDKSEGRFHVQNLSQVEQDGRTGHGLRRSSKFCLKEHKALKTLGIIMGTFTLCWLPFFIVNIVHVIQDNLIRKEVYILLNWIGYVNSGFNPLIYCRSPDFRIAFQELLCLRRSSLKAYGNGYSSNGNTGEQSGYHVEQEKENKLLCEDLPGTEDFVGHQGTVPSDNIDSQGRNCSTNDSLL
# human Adrenergic, Beta 1 Receptor (Adrb1), ADRB1 (gene 153), sequence (P08588 whole entry, looked up): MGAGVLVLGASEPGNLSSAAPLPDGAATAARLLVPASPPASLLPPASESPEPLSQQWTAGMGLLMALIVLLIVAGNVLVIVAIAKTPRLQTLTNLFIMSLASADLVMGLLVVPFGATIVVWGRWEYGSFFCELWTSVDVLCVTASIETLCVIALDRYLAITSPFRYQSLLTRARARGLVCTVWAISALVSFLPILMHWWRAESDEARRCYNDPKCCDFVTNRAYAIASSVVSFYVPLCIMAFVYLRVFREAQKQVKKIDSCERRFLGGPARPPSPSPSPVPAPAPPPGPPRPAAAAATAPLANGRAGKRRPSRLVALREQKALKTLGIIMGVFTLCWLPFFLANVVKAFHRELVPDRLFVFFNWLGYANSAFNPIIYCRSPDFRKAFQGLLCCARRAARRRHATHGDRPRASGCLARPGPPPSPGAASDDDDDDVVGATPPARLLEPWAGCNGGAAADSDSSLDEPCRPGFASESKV
compound,measurement,setting,value
CCc1cnc(C2=NC(C)(C(C)C)C(=O)N2)c(C(=O)O)c1 (stereo not given),outcome,[1],inactive
O=[N+]([O-])c1cc(C(F)(F)F)c(Cl)c([N+](=O)[O-])c1Nc1ncc(C(F)(F)F)cc1Cl,AC50,[2],6.87 µM (active)
CN(C)C(=O)Nc1cccc(C(F)(F)F)c1,outcome,[3],inactive
CSc1nc(NC(C)C)nc(NC(C)C)n1,AC50,[2],4.59 µM (active)
CCCSP(=O)(OCC)Oc1ccc(Br)cc1Cl (stereo not given),outcome,[4],inactive
CCOP(=S)(OCC)Oc1ccc2c(C)c(Cl)c(=O)oc2c1,outcome,[5],inactive
C[Si](Cn1cncn1)(c1ccc(F)cc1)c1ccc(F)cc1,AC50,[6],16.6 µM (active)
CCNc1nc(Cl)nc(NC(C)(C)C#N)n1,AC50,[2],5.75 µM (active)
CON=C(C(=O)OC)c1ccccc1CON=C(C)c1cccc(C(F)(F)F)c1,outcome,[7],inactive
CCCOc1nn(C(=O)NS(=O)(=O)c2ccccc2C(=O)OC)c(=O)n1C,outcome,[4],inactive
N#CSCSC#N,AC50,[4],14.9 µM (active)
CCOP(=O)(OCC)Oc1cc(C)nc(C(C)C)n1,outcome,[4],inactive
CCOP(=O)(SC(C)CC)N1CCSC1=O (stereo not given),outcome,[7],inactive
COc1cc(OC)nc(Sc2cccc(Cl)c2C(=O)O)n1,outcome,[4],inactive
CC(C)=CC1C(C(=O)OCN2C(=O)C3=C(CCCC3)C2=O)C1(C)C (stereo not given),outcome,[6],inactive
COP(=O)(OC)OC(Br)C(Cl)(Cl)Br (stereo not given),AC50,[4],13.5 µM (active)
CC(C)[C@H](C(=O)O[C@H](C#N)c1cccc(Oc2ccccc2)c1)c1ccc(Cl)cc1,AC50,[6],6.87 µM (active)
C[N+]1(C)CCCCC1,outcome,[1],inactive
S=C1NCCN1,outcome,[3],inactive
CCC(=O)Nc1ccc(Cl)c(Cl)c1,AC50,[2],10 µM (active)
Cc1cc(C2CC2)nc(Nc2ccccc2)n1,AC50,[6],25 µM (active)
same,AC50,[2],14.1 µM (active)
same,AC50,[8],12.3 µM (active)
CCOP(=S)(OCC)Oc1cc(C)nc(C(C)C)n1,outcome,[4],inactive
O=C(O)c1cc(Oc2ccc(C(F)(F)F)cc2Cl)ccc1[N+](=O)[O-],AC50,[2],7.71 µM (active)
same,outcome,[3],inactive
CC[C@H](C)[C@H]1O[C@]2(C=C[C@@H]1C)C[C@@H]1C[C@@H](C/C=C(\C)[C@@H](O[C@H]3C[C@H](OC)[C@@H](O[C@H]4C[C@H](OC)[C@@H](NC)[C@H](C)O4)[C@H](C)O3)[C@@H](C)/C=C/C=C3\CO[C@@H]4[C@H](O)C(C)=C[C@@H](C(=O)O1)[C@]34O)O2,AC50,[6],4.29 µM (active)
same,AC50,[5],26.8 µM (active)
same,AC50,[9],9.83 µM (active)
same,AC50,[1],10.7 µM (active)
same,AC50,[10],18.1 µM (active)
same,AC50,[4],17 µM (active)
same,AC50,[8],16.2 µM (active)
same,AC50,[3],25 µM (active)
CCOC(=O)CC(SP(=O)(OC)OC)C(=O)OCC (stereo not given),outcome,[2],inactive
